In all, about 320,000 compounds went through this assay and about 22,000 (6.9%) were called active. About 27% were inconclusive and are not listed. Only a selection was taken, and actives are over-represented in it overall. A number with no mark means an inactive call. Calls come from the whole dose curve; as a rule, active = well fitted inhibition curve with a large enough effect; inconclusive = small, poorly fitted or top-dose-only effect, or another doubt; inactive = no such curve, though single readings can be large or run the other way.
experiment: Primary qHTS for delayed death inhibitors of the malarial parasite plastid, 96 hour incubation; details: P. falciparum luciferase reporter growth; series mostly up to 28.7 µM; activity change, negative = inhibition: at the top concentration
In short: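 96 h incubation, 37 C, 5% CO2, of luciferase-reporter P. falciparum-infected RBCs (2% hematocrit, 0.05% parasitemia final) with test compounds; endpoint luminescence.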
% is set by controls: 0 for no effect and ±100 for the full control effect; potency is the fitted concentration of half-maximal effect.

| Structure (SMILES) | activity change, negative = inhibition | Potency |
| --- | --- | --- |
| CCOC(=O)c1ccc(S(=O)(=O)N(CCO)Cc2cc3cc(OC)c(OC)cc3[nH]c2=O)cc1 | -9.56% | – |
| Cc1nc2ccccc2n1CC(=O)N/N=C/c1cccnc1 | 16.2% | – |
| CCOc1ccccc1Nc1ccc2nonc2c1[N+](=O)[O-] | 17.1% | – |
| COc1ccccc1NS(=O)(=O)c1ccc(C)c(C(=O)NCC(c2ccco2)N(C)C)c1 (stereo unspecified) | -7.32% | – |
| COc1ccc(S(=O)(=O)N2CCOCC2)cc1NC(=O)Cc1c(F)cccc1Cl | -12.3% | – |
| O=C(NCc1ccco1)/C(=C/c1cccc([N+](=O)[O-])c1)NC(=O)c1ccco1 | 3.76% | – |
| O=C1CCN(Cc2ccc([N+](=O)[O-])cc2)CCN1[C@H](CO)Cc1ccccc1 | 3% | – |
| CCOc1ccc(/C=C/C(=O)N(CC)CC(=O)NCc2cccs2)cc1OC | 4.59% | – |
| CCCc1nnc(SCC(=O)Nc2ccc(C(=O)OCC)cc2)o1 | – | 0.147 µM (active) |
| CN1C(=O)C2(OCCCO2)c2cc(Cl)ccc21 | -11.2% | – |
| O=C1CCc2cc(S(=O)(=O)N3CCC(C(=O)NCc4ccccc4Cl)CC3)ccc2N1 | – | 13.1 µM (active) |
| COC(=O)Cn1cnc2scc(-c3ccc(C)c(C)c3)c2c1=O | – | 10.4 µM (active) |
| COc1cc(/C=C(/NC(=O)c2ccc(Cl)cc2Cl)C(=O)O)cc(OC)c1OC | 486% | – |
| COc1ccc(CN2CCNC(=O)C2CC(=O)NCc2cn[nH]c2-c2ccccc2)c(F)c1 (stereo unspecified) | 8.51% | – |
| O=C(NCc1ccccc1Cl)C1CCN(S(=O)(=O)N2CCOCC2)CC1 | 4.74% | – |
| O=C(NCc1ccccc1)C(c1ccccc1)N(C(=O)c1csnn1)c1ccc(F)cc1 (stereo unspecified) | 7.01% | – |
| Cc1ccc(OCC(=O)NCCCNC(=O)c2ccco2)cc1C | 0.751% | – |
| CC1CN(C(=O)CCC(=O)NCCCN2CCC(Cc3ccccc3)CC2)c2cc(Cl)ccc2O1 (stereo unspecified) | -18.1% | – |
| CN(Cc1c(F)cccc1Cl)C(=O)CNC(=O)c1ccc2c(c1)OCO2 | 20.4% | – |
| O=C(COC(=O)c1cc(=O)[nH]c2ccccc12)NCc1cccc(Cl)c1 | -21.9% | – |
| Cc1occc(=O)c1OCc1ccc(F)cc1 | 34.4% | – |
| COP1(=O)C[C@@H](O)[C@@H](O)[C@@H](COCc2ccccc2)O1 (stereo partly specified) | 30.8% | – |
| COc1cccc2cc(-c3cc(=O)oc4cc(C)c(O)cc34)oc12 | – | 13.1 µM (active) |
| CCOc1cc(N2CCOCC2)c(OCC)cc1NC(=O)COc1cccc2cccnc12 | – | 9.28 µM (active) |
| Cc1cc(S(=O)(=O)N2CCOCC2)ccc1OCC(=O)N1CCOCC1 | 9.58% | – |
| COC(=O)c1ccc(CNC(=O)C2CCC(=O)N(Cc3ccccn3)C2)cc1 (stereo unspecified) | 238% | – |

| Structure (SMILES) | activity change, negative = inhibition | Potency |
| --- | --- | --- |
| Cn1c(-c2ccc(F)cc2)cc2onc(-c3ccccc3Cl)c2c1=O | 69.3% | – |
| CCOCCc1nn2c(=O)cc(CSCC(=O)Nc3cccc(C)c3C)nc2s1 | 43.5% | – |
| CC1=NN(C(=O)CCc2ccccc2O)C(O)(C(F)(F)F)C1 (stereo unspecified) | -3.05% | – |
| CN(CC1CCCO1)S(=O)(=O)c1ccc(C(=O)Nc2ccc(F)cc2)cc1 (stereo unspecified) | -8.74% | – |
| Cc1ccc(CN2CC(C(=O)N3CCN(S(=O)(=O)c4ccccc4)CC3)CC2=O)cc1 (stereo unspecified) | -5.27% | – |
| CCOC(=O)CCP(=O)(O)C(O)(c1ccccc1)c1ccccc1 | 6.27% | – |
| COc1ccc(CNC(=O)C2CCN(S(C)(=O)=O)CC2)cc1 | -5.46% | – |
| O=C(Nc1cccc(NC(=O)c2ccc(Br)cc2)c1)c1ccccc1 | 71.5% | – |
| CCN1C(=O)C(=O)N(CC(=O)Nc2cc(C)ccc2C)C1=O | -1.34% | – |
| Cc1ccc(-c2nn(-c3ccccc3)cc2C(=O)NC2CCC(O)CC2)cc1 (stereo unspecified) | 34.1% | – |
| COC(=O)c1ccc(S(=O)(=O)N2CCc3ccccc3C2)cc1 | 4.42% | – |
| Cn1nc(C(F)(F)F)cc1-c1ccc(/C=C(\C#N)C(=O)c2cccc(C(F)(F)F)c2)s1 | 54.3% | – |
| O=C(NCc1cccnc1)c1nc(-c2cccs2)no1 | 112% [at 5.75 µM] | – |
| CC(C(=O)NC1CCCCC1)N1C(=O)c2cccc3cccc1c23 (stereo unspecified) | -27.6% | – |
| CC(Oc1ccccc1)C(=O)Nc1oc(-c2ccco2)c(-c2ccco2)c1C#N (stereo unspecified) | -5.03% | – |
| Cc1coc2c(O)cc3c(c12)OC1(N2CCCCC2)C(=O)NCCCC31 (stereo unspecified) | – | 9.28 µM (active) |
| CCc1nnc(NC(=O)Cc2cccs2)s1 | -22.2% | – |
| CCC1(CC)Cc2ccccc2-c2nc(CCl)[nH]c(=O)c21 | 75.3% | – |
| CCOC(=O)c1sc(N)c(C#N)c1COC(=O)C1=COCCO1 | 0% | – |
| CN(CCc1ccccn1)C1CCCN(S(=O)(=O)c2ccccc2Cl)C1 (stereo unspecified) | -0.441% | – |
| Cc1ccc(C)c(-n2c(SCC(=O)O)nc3sc4c(c3c2=O)CCCC4)c1 | -7.37% | – |
| CCN1C(=O)/C(=C\N2CCN(c3cccc(Cl)c3)CC2)SC1=S | 51.9% | – |
| CN1CCN(NC(=O)Nc2ccc(Br)cc2)CC1 | 62% | – |
| CCCCCNC(=O)c1cccnc1SCC(=O)Nc1ccccc1OC | 60.2% | – |
| Cc1cs/c(=N\N=C\c2ccc(O)cc2)n1Cc1ccco1 | 11.9% | – |
| O=C(NCc1cccnc1)c1ccccc1NC(=O)c1c(F)cccc1F | 1.54% | – |

| Structure (SMILES) | activity change, negative = inhibition | Potency |
| --- | --- | --- |
| O=C(OCC(=O)N1CCc2ccccc21)C1CCCN1S(=O)(=O)c1ccc(Cl)cc1 (stereo unspecified) | -14.8% | – |
| C#CCOCCOCCOCCNc1nc(N2CCN(C(=O)CCCCCCCCCCNC(=O)[C@H](CCCCN)n3cc(C)nn3)CC2)nc(N2CCN(C(=O)CCCCCCCCCCNC(=O)[C@H](CO)n3cc(CCCSC)nn3)CC2)n1 | – | 0.294 µM (active) |
| O=C(C[n+]1ccccc1)N/N=C/c1ccc(O)cc1 | 27.5% | – |
| O=C(NCCCN1CCCCC1)C1CCCN(c2ncnc3c2nc2n3CCCCC2)C1 (stereo unspecified) | 0.744% | – |
| COc1ccc(-c2cc(C(=O)NCCCn3ccnc3)no2)cc1 | – | 8.28 µM (active) |
| Cc1ccc(-c2cc(C(=O)NCc3cn(C)nc3C)c3cc(Br)ccc3n2)cc1 | – | 13.1 µM (active) |
| CCCc1cc(-c2n[nH]c(=S)n2CC)c2ccccc2n1 | – | 1.65 µM (active) |
| O=S(=O)([N-]c1nc2ccccc2nc1-[n+]1ccc(Cc2ccccc2)cc1)c1ccc(Br)s1 | – | 13.1 µM (active) |
| CCCC(C)c1nnc(NC(=O)C2CC(=O)N(c3ccc(OCC)cc3)C2)s1 (stereo unspecified) | 30.3% | – |
| CCOC(=O)c1cn(Cc2cccc(C)c2)nn1 | -7.81% | – |
| COc1ccc(C(=O)NNc2cc(C)nc(NNC(=O)c3ccc(OC)cc3)n2)cc1 | -5.06% | – |
| COc1ccc(CCNS(=O)(=O)c2cn(C)nc2C)cc1 | -3.77% | – |
| O=C1CCCN1CCCNC(=S)Nc1ccc(F)c(Cl)c1 | 4.63% | – |
| CCCCN(C(=O)c1nn(C)c(=O)c2ccccc12)c1c(N)n(CCC)c(=O)[nH]c1=O | 14.7% | – |
| CCOC(=O)N1CCN(Cc2nc3cc(NC(C)=O)ccc3n2C)CC1 | -19.3% | – |
| O=C(NCCc1ccccc1)C1CC1 | 24.6% | – |
| Cc1ccc(OCC(=O)NCCCNC(=O)c2cccnc2)cc1C | 12.4% | – |
| Cc1ccc(C(CC(=O)O)NC(=O)c2ccc(S(=O)(=O)N3CCCC3)cc2)cc1 (stereo unspecified) | 22.2% | – |
| COc1cccc(CNS(=O)(=O)c2ccc3c(c2)CC(C)N3C(=O)C2CCC2)c1 (stereo unspecified) | -9.19% | – |
| COC(=O)[C@H](CC(C)C)NC(=O)N1CCCCC1C (stereo partly specified) | -9.64% | – |
| Oc1ccc(Cl)c2c1CCC2 | -18% | – |
| Cc1cc(C(C)(C)C)n2nc(C)c(-c3ccccc3)c2n1 | -5.57% | – |
| COC(=O)C1CCCCN1C(=O)c1ccc(OC2CCN(C(C)=O)CC2)c(OC)c1 (stereo unspecified) | – | 11.7 µM (active) |
| CCOc1ccc(CN2CCC(n3nccc3NC(=O)C3CC3)CC2)cc1CO | -0.811% | – |
| Cc1ccc(NS(=O)(=O)c2ccc(C(=O)NCCCN3CCOCC3)cc2)cc1 | 3.25% | – |
| Cc1ccc(CN2CCCC(C(=O)c3ccc4c(c3)OCO4)C2)cc1C (stereo unspecified) | -0.489% | – |

| Structure (SMILES) | activity change, negative = inhibition | Potency |
| --- | --- | --- |
| CN(C)N(C)C(=O)C(O)(c1ccccc1)c1ccccc1 | -3.89% | – |
| NNC(=O)c1cccc(COCC(F)(F)C(F)F)c1 | 10.6% | – |
| CCOc1cc(/C=C/c2nc3ccccc3c(=O)[nH]2)cc(Br)c1OC | -29.4% | – |
| CCc1nn(CCCC(=O)NC(C)c2ccccc2)c(=O)c2cc3occc3n12 (stereo unspecified) | 0.559% | – |
| Cc1ccc(C(C)C)c(OCCSc2nc3ccccc3n2CC(=O)O)c1 | – | 13.1 µM (active) |
| O=C(Nc1cccc2ccccc12)N1CCC2(CC1)OCCO2 | -27.2% | – |
| COc1ccc(Cl)cc1NS(=O)(=O)c1cccc(C(=O)NCC2CCCO2)c1 (stereo unspecified) | 0.0416% | – |
| Cn1c(=NC(=O)CSCC(=O)N2CCOCC2)sc2ccccc21 | 8.65% | – |
| CCOC(=O)C1(CCOc2ccccc2)CCN(C(=O)c2cncs2)CC1 | – | 9.28 µM (active) |
| COCCCNC(=O)CNC(=O)c1nn(-c2ccc(OC)cc2)c(=O)c2ccccc12 | 5.51% | – |
| COc1ccc(-c2nc(CS(=O)CC(=O)NCc3ccccc3)c(C)o2)cc1OC (stereo unspecified) | – | 13.1 µM (active) |
| Cn1c(-c2sccc2OCc2cccc(C(F)(F)F)c2)n[nH]c1=S | – | 14.7 µM (active) |
| COc1ccccc1C(=O)COC(=O)CSCC(=O)Nc1cc(C)on1 | 11.2% | – |
| CC(=O)Nc1ccc(/C=C/C(=O)c2ccccc2)cc1 | 67.7% | – |
| CSc1ncccc1C(=O)NCc1ccccc1Cl | 18% | – |
| COC(=O)C1=C(Nc2ccc(C)cc2)C=C(C)C(C(=O)OC)C1c1ccc(F)cc1 (stereo unspecified) | – | 11.7 µM (active) |
| Cn1c(=O)c2c(nc(SCC(=O)Nc3ccccc3N3CCCCC3)n2C)n(C)c1=O | -18.4% | – |
| COc1cccc(C(=O)OCc2cc(=O)oc3c(C)c(C)ccc23)c1OC | 33.8% | – |
| CC(=O)c1cccc(NC(=S)N2CCN(S(C)(=O)=O)CC2)c1 | 47.9% | – |
| CCN(C(=O)CSc1ncnc2c1cnn2-c1ccccc1)C1CCS(=O)(=O)C1 (stereo unspecified) | 6.57% | – |
| COc1ccccc1N1CCN(S(=O)(=O)CCNC(=O)c2ccc(OC(C)C)cc2)CC1 | 13.5% | – |
| CC(NS(=O)(=O)c1ccc(Br)cc1)C(=O)NCC1CCCO1 (stereo unspecified) | -1.33% | – |
| CN(C)S(=O)(=O)c1ccc(C(=O)NCC(C)(C)N2CCOCC2)cc1 | -13.6% | – |

Source: PubChem BioAssay AID504834 (National Center for Advancing Translational Sciences (NCATS), 2011)
